# From PubChem BioAssay
# The list is not random: actives were taken first. Their share in the collection is about 19%.
# TDP1 cell CPT: growth inhibition of DT40 Tdp1-/-;hTDP1 cells with camptothecin (screen for TDP1 inhibitors) | AID 686979 | actives 12% (n = 420,000) | chicken DT40 Tdp1-/-;hTDP1 cells + 20 nM CPT, ATP luminescence, 48 h | Potency, µM (doses to about 46.2 µM), for inactives: at the highest dose activity change, negative = growth inhibition, hits mostly inhibitors; further: nearly all actives have a fitted effect of over 55% in size
#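 Chicken DT40 Tdp1-/- cells complemented with human TDP1, 400 cells/well, exposed to compounds plus 20 nM camptothecin for at least 48 h at 37 C; viability read as ATP content by CellTiter-Glo luminescence.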
# HT1080 IDH1KD tx: HT-1080 IDH1 knockdown cell toxicity (counter line); HT-1080 IDH1 knockdown viability, ATP luminescence, 48 h; Potency, µM (top dose mostly 46.1 µM), for inactives: at the highest dose activity, negative = toxicity, actives largely listed as cytotoxic; actives 2% (n = 360,000); AID 686971;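 further: 0% = DMSO wells and -100% = cell-free medium wells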
#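 % activity derives from luminescence (CellTiter-Glo), normalised to DMSO and no-cell wells. HT-1080-IDH1KD cells, 750/well, had 48 h compound exposure at 37 °C.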
# KB-3-1 tox: kills parental KB-3-1 adenocarcinoma cells; KB-3-1 viability, CellTiter-Glo ATP luminescence, 72 h; actives 1.4% (n = 400,000); Potency, µM (series often up to 46.1 µM), hits mostly cytotoxic; further: nearly all actives have a fitted effect of over 60% in size
#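 Multi-concentration cytotoxicity screen in KB-3-1 cells grown in DMEM lacking phenol red with 10% FBS. After 72 h at 37 °C with compound, ATP-dependent luminescence was recorded.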
# HT1080NT lethal: kills 2HG-producing HT-1080-NT fibrosarcoma cells; HT-1080-NT fibrosarcoma viability, CellTiter-Glo ATP luminescence, 48 h; Potency, µM (series often up to 46.1 µM), without a hit: at the highest dose activity, negative = less viability, hits mostly cytotoxic; actives 1.6% (n = 360,000); AID 686970;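 further: NT is the 2HG producing partner of a matched IDH1 knockdown line; 0% = DMSO-treated cells and -100% = media-only wells without cells; nearly all actives have a fitted effect of over 55% in size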
#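 A 48-hour cytotoxicity screen used HT-1080-NT cells plated 2 hours before compound delivery. ATP-based CellTiter-Glo luminescence measured viability, normalized to DMSO and no-cell controls.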
# KB-V1 cytotox: KB-V1 MDR subline cytotoxicity; Potency, µM (series often up to 46.1 µM), most hits filed as cytotoxic; KB-V1 MDR cells viability, CellTiter-Glo, 72 h; actives 3.4% (n = 400,000); further: nearly all actives have a fitted effect of over 60% in size
#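 KB-V1 cells (P-gp-expressing MDR subline of KB-3-1) in phenol-red-free DMEM with 10% FBS were exposed to library compounds over a concentration series for 72 h at 37 degrees C. Viability read by CellTiter-Glo luminescence; concentration-effect curves fitted after normalization.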
# DT40 TDP1 no CPT: qHTS for Inhibitors of human tyrosyl-DNA phosphodiesterase 1 (TDP1): qHTS in cells in absence of CPT | DT40 Tdp1-/- hTDP1 cells, no CPT, ATP luminescence, 48 h | Potency, µM (series often up to 46.2 µM), inactives show at the highest dose activity change, negative = growth inhibition, usual class: inhibitors | actives 15% (n = 420,000) | AID 686978, 2013; further: nearly all actives have a fitted effect of over 55% in size
#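 DT40 Tdp1-/-;hTDP1 cells, no CPT (DMSO vehicle only), 400 cells/well; compounds pin-transferred; ≥48 hr, 37 °C; CellTiter-Glo 30 min RT dark, luminescence read.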
# * hit, by the source's call; i = inactive; ? = inconclusive; / = no result given; [ ] = dose if it differs, or a comment. The call rests on the fitted dose curve; in most records, active means well fitted curve in the direction sought with a large enough effect; inconclusive means small, poorly fitted or top-dose-only effect, or another doubt; inactive means no such curve, though single readings can be large; an effect the other way counts as inactive or inconclusive. Unless noted, on the % scale 0 is the no-effect control and ±100 the full control effect; potency means the concentration at half of the fitted maximal effect.
SMILES,TDP1 cell CPT,HT1080 IDH1KD tx,KB-3-1 tox,HT1080NT lethal,KB-V1 cytotox,DT40 TDP1 no CPT
CC(C)(C)OC(=O)NCCc1nnc(SCc2ccc(Cl)cc2Cl)o1,?,-11%,?,-3%,?,?
CCOC(=O)c1oc2cc(O)cc(O)c2c(=O)c1OCc1ccccc1,18µM*,-9%,i,-2%,i,16µM*
COc1cc(Cl)ccc1OCc1cc(C(=O)NCC(C)(C)N2CCOCC2)no1,-25%,-3%,i,0%,i,-10%
CN(C)c1cc[n+](CC(=O)Nc2c(Cl)cc(Cl)cc2Cl)cc1,7.3µM*,-27%,8.2µM*,-7%,i,6.5µM*
CC1(C)Cc2c(cnn2-c2ccc(F)cc2)C(NC(=O)c2ccco2)C1 (centres undefined),-10%,3%,/,-8%,/,-26%
CCOC(=O)c1sc(NC(=O)c2cc(-c3ccccc3C)nc3ccccc23)c(C#N)c1C,9.2µM*,?,8.2µM*,?,?,7.3µM*
COC(=O)C(NC(=O)c1ccccc1)c1ccccc1 (centres undefined),-15%,6%,i,4%,i,3%
CC(=O)N1CCc2cc(CNS(=O)(=O)c3ccccc3C(F)(F)F)ccc21,-2%,/,/,/,/,0%
C/C(=N/NC(=O)c1ccccn1)c1ccco1,?,?,?,?,21µM*,?
COc1ccccc1NS(=O)(=O)c1cc(NC(=O)C2CCC2)ccc1N1CCCCC1,?,1%,i,-3%,i,?
CC1=NN(C(N)=S)C(=O)C1N=Nc1c(Br)cc(Br)cc1Br (centres undefined),-28%,?,?,-12%,i,-28%
Cc1ccc(SCC(=O)Nc2ccc(N3CCN(C)CC3)c(F)c2)c(C)c1,21µM*,?,i,?,i,16µM*
C(=N\Nc1nc(-c2cccnc2)nc2ccccc12)/c1ccccc1,?,5%,i,-5%,i,16µM*
CCCCNS(=O)(=O)c1ccc2nc(SCC(N)=O)[nH]c2c1,-10%,-3%,i,-13%,i,?
COc1ccc(NC(=O)CSc2nc3ccccc3n2CC(=O)N2CCCC(C)C2)cc1 (centres undefined),?,/,i,/,i,21µM*
Cc1cccc(-n2c(SCC(N)=O)nc3c(c2=O)C2(CCCC2)Cc2ccccc2-3)c1,0%,?,?,?,3.3µM*,0%
CCCCCn1c(=O)[nH]c2cc(C(=O)N3CCN(c4cccc(OC)c4)CC3)ccc2c1=O,23µM*,/,i,/,i,15µM*
CC(C)(C)OC(=O)N(Cc1ccccc1)Cc1ccc(OCc2cccc(NC(=O)C3CC3)c2)cc1,?,-24%,?,-1%,?,?
COC(=O)c1ccc(NC(=S)NC2CCCCC2C)cc1 (centres undefined),23µM*,?,?,?,?,26µM*
COc1ccc(N2CC(C(=O)N3CCC(c4nc5ccccc5[nH]4)CC3)CC2=O)cc1 (centres undefined),-12%,-14%,i,0%,i,-3%
